MCF10A rereplic: DNA re-replication induction in MCF 10a cells; MCF 10A DNA re-replication, Hoechst nuclear intensity, 48 h; Potency, µM (highest dose often 46.1 µM), without a hit: top-dose activity, positive = re-replication, most hits filed as activators; actives 2.9% (n = 350,000); AID 624296; note: % of control where 0% means no effect; nearly all actives have a fitted effect of over 50% in size
p53 reactivator: mutant p53 re-activation in reporter cells; actives 0.063% (n = 320,000); H1299 p53-A138V BP100-luciferase reporter, luminescence, 24 h; Potency, µM (top dose mostly 92.2 µM), for inactives: at the top dose activity change, positive = activation, hits mostly activators; note: % of control where 0% means no effect; nearly all actives have a fitted effect of over 45% in size
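H1299 (p53-null), stable ts p53-A138V + BP100-Luc; 1000 cells/well, Opti-MEM/10% FBS; cpd 4 pt, 1:5; 24 h, 37 deg C, 5% CO2; detection reagent 10 min RT; luminescence.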
AT treatment: potential ataxia-telangiectasia treatment; F2112 A-T fibroblasts, KAP-1 phosphorylation AlphaLISA; neocarzinostatin DNA damage 30 min before lysis; Potency, µM (doses to about 57.5 µM), for inactives: at the top dose activation, actives largely listed as activators; actives 0.19% (n = 320,000); note: % of control where 0% means no effect; nearly all actives have a fitted effect of over 45% in size
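ATM-like activity read as KAP-1 phosphorylation via AlphaLISA donor/acceptor antibody pairs after lysis and 6 hr at 25C. Cells were ATM-null patient fibroblasts (F2112, hTERT), dosed 60 min, then exposed to the DSB inducer NCS for 30 min.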
ELG1 genotox: inducers of genotoxicity in HEK293T ELG1-luciferase cells | Potency, µM (series often up to 46 µM), inactives show at the top dose activity change, positive = activation, hits mostly activators | HEK293T ELG1-luciferase reporter, luminescence, 16 h | actives 1.3% (n = 330,000); note: % of control where 0% means no effect; nearly all actives have a fitted effect of over 60% in size
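Quantitative HTS format in 1536-well plates. HEK293T ELG1-luciferase reporter cells receive test compound and are incubated 16 hr at 37 °C, 5% CO2; ONE-Glo added, 30 min room temperature, then luminescence read.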
SW480 rereplic: induces DNA re-replication in SW480 colon adenocarcinoma cells. SW480 DNA re-replication, Hoechst DNA content imaging, 48 h. Potency, µM (doses to about 46.1 µM), inactives show at the highest dose re-replication activation, most hits filed as activators. actives 1.8% (n = 340,000); note: % of control where 0% means no effect; nearly all actives have a fitted effect of over 55% in size
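250 cells/well; 23 nL cpd via pin tool; 48 hr, 37 C, 5% CO2; Hoechst 40 min; imager read of total nuclear intensity, ex 405/em 500-530 nm.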
ELG1 repair inh: inhibitors of ELG1-dependent DNA repair in HEK293T cells; HEK293T ELG1-luciferase reporter, luminescence, 16 h; DNA damage induced by 5-fluorouridine; Potency, µM (top dose mostly 46.1 µM), inactives show at the top dose activity change, negative = inhibition, usual class: inhibitors; actives 2.3% (n = 330,000); AID 504467; note: % is set by controls: 0 for no effect and ±100 for the full control effect; nearly all actives have a fitted effect of over 55% in size
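Luminescence from the luciferase reporter, measured 30 min after ONE-Glo reagent at room temperature, was the read-out. Beforehand, 2,000 cells per well were exposed for 16 hr at 37 °C to 5-fluorouridine together with compound or vehicle.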
Active calls of the source: *; ? = inconclusive; / = not tested or not shown; ! = not confirmed by another sample; [ ] = dose if it differs, or a comment. Shown are actives, neighbours in structure and some others; about 7.1% of the full set was active somewhere. Calls come from the whole dose curve; as a rule, active = well fitted curve in the direction sought with a large enough effect; inconclusive = small, poorly fitted or top-dose-only effect, or another doubt; inactive = no such curve, though single readings can be large; an effect the other way counts as inactive or inconclusive. Potency is the fitted concentration of half-maximal effect.

SMILES	MCF10A rereplic	p53 reactivator	AT treatment	ELG1 genotox	SW480 rereplic	ELG1 repair inh
CN(CC(=O)Nc1ccc(F)cc1)C(=O)C1CCCC1	-3%	3%	-3%	4%	0%	17%
CC(NS(=O)(=O)c1ccc(Cl)cc1)C(=O)N1CCOCC1 (stereo unspecified)	0%	3%	-9%	1%	-12%	9%
O=S1(=O)c2ccc(Br)cc2N2CCC[C@H]2CN1Cc1ccccc1	2.6µM*	-2%	11%	-2%	5.2µM*	?
CCC(C)c1ccc(OCc2ccc(C(=O)O)o2)cc1 (stereo unspecified)	8%	-12%	0%	0.41µM*	-4%	?
CCOc1ccc(OCCn2nnc3ccccc3c2=O)cc1	3%	15%	3%	18µM*	-3%	?
C=CCCCCCCCCc1nc(SCC(C)=O)n[nH]1	-1%	0%	-15%	-4%	4%	23µM*
CC1(C)Cc2c(c(-c3ccco3)nc3sc4c(NCCCO)ncnc4c23)CO1	1%	-10%	12%	0%	-6%	13µM*
CC(C)C[C@H](NC(=O)OC(C)(C)C)c1nnc(SCc2ccccc2)o1	430%[0.0737 µM]	-5%	8%	-11%	2.6µM*	-12%
CC1(c2ccccc2)CC(C)(C)N2C(=O)/C(=C3\SC(=S)NC3=O)c3cccc1c32 (stereo unspecified)	3.3µM*	0%	6%	-6%	-5%	-20%
COc1ccc(N=Cc2c(O)ccc3ccccc23)cc1	-1%	4%	14%	-10%	4%	5%
CCN(C(=O)C1=COCCO1)c1nc2c(C)cccc2s1	1%	11%	-2%	21µM*	-613%	?
O=C(Nc1ncc(Cc2cccc(Cl)c2)s1)C1CCCO1 (stereo unspecified)	22%	1%	-2%	15%	?	?
Cc1cccc(NC(=O)COC(=O)c2cccc3c2C(=O)c2ccccc2C3=O)c1C	16%	-7%	-1%	-3%	4%	21µM*
COC(=O)c1cc(C)nc2c1C(=O)C(=O)C=C2N1CCOCC1	?	/	-9%	-20%	?	5.2µM*
C(=C\c1nnc2c3ccccc3ncn12)/c1ccccc1	6.5µM*	?	-2%	?	?	?
CCCCNc1c2c3c(cccc3n(C)c1=O)C(=O)c1ccccc1-2	?	-11%	?	-6%	5.8µM*	16µM*
COc1ccc(C(=O)OCC(=O)NCC2CCCO2)c(F)c1 (stereo unspecified)	-2%	6%	-7%	0%	-3%	11%
COC(=O)c1cn(C(=O)c2ccccc2Cl)c2ccccc12	?	-6%	2%	1%	3%	-9%
COc1ccc(CCn2c(N)c(S(=O)(=O)c3cccs3)c3nc4ccccc4nc32)cc1OC	-1%	-6%	28%	-9%	1%	?
Cc1c(NC(=O)C(C)Oc2cccc(F)c2)c(=O)n(-c2ccccc2)n1C (stereo unspecified)	-5%	-10%	5%	1%	23µM*	-2%
CC(=O)N1CCc2c(sc(NC(=O)c3ccc4c(c3)OCCO4)c2C#N)C1	15µM*	4%	-5%	?	18µM*	?
Cc1ccc(NC(=O)CSc2nncn2N)cc1C	4%	/	-1%	5%	0%	-4%
COc1ccc(C(=O)NCCCNC(=O)c2cccnc2)cc1Br	0%	10%	9%	?	-1%	14%
COc1ccc(-c2cc(-c3ccco3)[nH]c(=O)c2C#N)cc1	13%	0%	6%	4%	9%	?
CS(=O)(=O)Nc1ccc(OCc2ccccc2)cc1	-8%	?	7%	15µM*	-19%	?
SMILES	MCF10A rereplic	p53 reactivator	AT treatment	ELG1 genotox	SW480 rereplic	ELG1 repair inh
CCCCCCCCNC(C)C(O)c1ccc(SC(C)C)cc1 (stereo unspecified)	24µM*!	-4%	6%	9%	?	?
COc1ccccc1NC(=O)C1=C(C)NC(SCC(=O)c2ccc(C)cc2)=C(C#N)C1c1ccco1 (stereo unspecified)	/	8%	1%	1%	/	16µM*
CC1CCCC(C)N1C(=O)CSc1nnc(C2CCCCC2)o1 (stereo unspecified)	?	?	32µM*	13%	2%	?
C[C@@H](C(=O)Nc1ccc2ccccc2c1)[C@H]1C[C@]1(C)[C@H](NC(=O)c1cccnc1)c1ccccc1	?	1%	5%	-9%	14%	18µM*
CCOc1cc(C2C3=C(CCCC3=O)N(CC(=O)O)C3=C2C(=O)CCC3)ccc1OC	?	9%	15%	-4%	-63%	10%
CCOc1cc(/C=C/C(=O)c2ccc(OC)c(CN3CCOCC3)c2)cc(Br)c1O	?	-1%	11%	-8%	?	18µM*
O=c1cccccc1NN=C1CCCCC1	6%	?	-9%	17%	0%	?
COc1ccc(CCNC(=O)CCCn2ncn3c(cc4occc43)c2=O)c(OC)c1	?	-5%	3%	-2%	-22%	-4%
Fc1ccc(CNC(=S)Nc2cccc(Cl)c2)cc1	16µM*	7%	-3%	-2%	5%	10%
COCCN(Cc1ccccc1)C(=O)Cc1ccc(OC)c(S(=O)(=O)N2CCOCC2)c1	-4%	7%	1%	-1%	-7%	?
CC(C)n1nnnc1SCC(=O)N1CCN(Cc2ccc3c(c2)OCCO3)CC1	-4%	-1%	7%	-1%	2%	-15%
COc1ccc(S(=O)(=O)NCC2CCCN(Cc3ccccc3Cl)C2)cc1 (stereo unspecified)	23µM*	-3%	0%	-2%	-1%	1%
Cc1cccc(N2CCN(C(=O)C3CCN(S(=O)(=O)c4cccc5nsnc45)CC3)CC2C)c1 (stereo unspecified)	?	-12%	0%	-8%	1%	?
COCCN(C(=O)COC(=O)C1(C)CC1(Cl)Cl)c1c(N)n(Cc2ccccc2)c(=O)[nH]c1=O (stereo unspecified)	-7%	-9%	26%	6%	-3%	-10%
Cc1ccc(C2C(C(=O)c3cc4ccccc4o3)=C(O)C(=O)N2c2cc(C)on2)cc1 (stereo unspecified)	9.2µM*	-2%	-17%	1%	?	0%
O=C(CN(C(=O)c1csnn1)c1ccc(F)c(Cl)c1)NC1CCCC1	2%	-7%	2%	-1%	21%	9%
CCc1cc(CNC(=O)c2ccc(OC3CCN(CCc4ccccc4)CC3)cc2)on1	17%	-4%	4%	-1%	?	0%
CC(=O)Oc1ccc(C2C3=C(CC(C)(C)CC3=O)Nc3cc4c(cc32)OCCO4)cc1 (stereo unspecified)	-4%	1%	5%	7%	2%	-3%
Cc1nn(-c2ccccc2)c(Cl)c1/C=N/Nc1ccc(Cl)c(C(=O)O)c1	11%	32%	-11%	0.18µM*	1%	?
COc1ccccc1S(=O)(=O)Cc1ccc(C(=O)N2CCN(c3cccc(Cl)c3)CC2)o1	15µM*	?	0%	4%	?	12µM*
Cc1ccc(-c2csc(NC(=O)C3CSC4(C)CCC(=O)N34)n2)cc1 (stereo unspecified)	10%	-4%	10%	14%	-6%	?

Screening results from PubChem.
